Rab9 promoter act: activates the Rab9 promoter | Potency, µM (top dose mostly 9.22 µM), inactives show at the top dose activation, negative = inhibition, actives largely listed as activators | 320,000 compounds, 2.8% hits | Huh7 Rab9 promoter-luciferase reporter, luminescence, 24 h; note: % of control where 0% means no effect; nearly all actives have a fitted effect of over 60% in size
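Rab9 promoter-driven luciferase in stably transfected Huh7 cells; 1500 cells/well rested 2 h, exposed to compound in DMSO for 24 h at 37 °C, 5% CO2. Luminescence read 10 min after adding luciferase reagent at ambient temperature.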
SMN2 splice enh: SMN2 splice variant enhancement; HEK293 SMN2-luciferase splicing reporter, luminescence, 30-36 h; Potency, µM (titrated, usually from 46.1 µM), for inactives: at the highest dose activity change, positive = activation, hits mostly activators; 210,000 compounds, 2.8% hits; note: % of control where 0% means no effect; nearly all actives have a fitted effect of over 55% in size
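HEK293 cells carry an SMN2 minigene-luciferase reporter in which exon 7 inclusion puts luciferase in frame. Cells were seeded at 2000 cells/well, attached for 10-12 hours, then exposed to compounds for 30-36 hours at 37C before ONE-Glo luminescence.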
NPC1 prom act: activators of NPC1 promoter. Huh7 NPC1 promoter luciferase reporter, 24 h. Potency, µM (series often up to 9.22 µM), inactives show top-dose activation, most hits filed as activators. 320,000 compounds, 2.4% hits; note: % of control where 0% means no effect; nearly all actives have a fitted effect of over 60% in size
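In 1536-well qHTS, Huh7 cells harboring an NPC1 promoter–luciferase construct received compound for 24 h; activation was quantified by luminescence following luciferase reagent addition.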
ELG1 genotox: induces genotoxicity in HEK293T cells with luciferase-tagged ELG1 | HEK293T ELG1-luciferase reporter, luminescence, 16 h | Potency, µM (top dose mostly 46 µM), for inactives: at the highest dose activity change, positive = activation, hits mostly activators | 330,000 compounds, 1.3% hits | AID 504466; note: % of control where 0% means no effect; nearly all actives have a fitted effect of over 60% in size
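Genotoxicity was scored as increased ELG1-luciferase reporter signal, measured by ONE-Glo luminescence (30 min, room temperature). Compound or vehicle exposure of the HEK293T reporter cells lasted 16 hr at 37°C.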
FLuc counter: firefly luciferase modulation, counter-screen for miR-21 project; P08659; purified FLuc, Km substrates, luminescence inhibition; Potency, µM (top dose mostly 57.5 µM), for inactives: at the top dose activity change, negative = inhibition, most hits filed as inhibitors; 360,000 compounds, 6.9% hits;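 note: plate controls were vehicle for no effect and reference inhibitor for full effect; nearly all actives have a fitted effect of over 55% in size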
Target sequence (P08659 whole entry, looked up): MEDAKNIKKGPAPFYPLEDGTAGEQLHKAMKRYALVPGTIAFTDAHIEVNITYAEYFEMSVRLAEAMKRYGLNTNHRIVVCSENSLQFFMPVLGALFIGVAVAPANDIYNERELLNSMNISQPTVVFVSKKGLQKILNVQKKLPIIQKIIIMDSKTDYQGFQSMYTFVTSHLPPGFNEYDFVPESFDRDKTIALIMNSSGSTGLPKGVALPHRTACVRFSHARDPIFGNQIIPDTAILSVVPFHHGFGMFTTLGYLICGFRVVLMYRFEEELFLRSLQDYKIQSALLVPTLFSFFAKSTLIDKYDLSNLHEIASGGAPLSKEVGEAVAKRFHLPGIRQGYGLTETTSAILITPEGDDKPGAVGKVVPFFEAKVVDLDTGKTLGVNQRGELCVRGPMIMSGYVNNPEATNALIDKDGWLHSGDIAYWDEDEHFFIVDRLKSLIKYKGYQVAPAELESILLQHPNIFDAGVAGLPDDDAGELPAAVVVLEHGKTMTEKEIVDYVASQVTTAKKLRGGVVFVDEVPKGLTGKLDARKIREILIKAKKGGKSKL
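Biochemical qHTS of compounds, final roughly 60 µM downward over six points, against 10 nM purified firefly luciferase using Km concentrations of substrates (10 uM D-luciferin, 10 uM ATP) in Tris acetate pH 7.5 buffer; luminescence output.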
p53 reactivator: restores transcriptional activity of mutant p53; Potency, µM (top dose mostly 92.2 µM), without a hit: top-dose activity change, positive = activation, hits mostly activators; H1299 p53-A138V BP100-luciferase reporter, luminescence, 24 h; 320,000 compounds, 0.063% hits; note: % of control where 0% means no effect; nearly all actives have a fitted effect of over 45% in size
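H1299 (p53-null), stable ts p53-A138V + BP100-Luc; 1000 cells/well, Opti-MEM/10% FBS; cpd 4 pt, 1:5; 24 h, 37 deg C, 5% CO2; detection reagent 10 min RT; luminescence.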
* = called active by the depositor. Rows were chosen to be rich in hits. Some 7.3% of all compounds tested hit in one or more screens of this group. Calls come from the whole dose curve; as a rule, active = well fitted curve in the direction sought with a large enough effect; inconclusive = small, poorly fitted or top-dose-only effect, or another doubt; inactive = no such curve, though single readings can be large; an effect the other way counts as inactive or inconclusive. Potency is the fitted concentration of half-maximal effect.

How did COC(=O)[C@@H]1C[C@@H]2CC[C@@H](O)C[C@@H]2N1Cc1ccc(C)s1 do in these assays?
SMN2 splice enh: -3%

How did O=C(COC(=O)c1cc(S(=O)(=O)Nc2ccccc2Cl)ccc1O)Nc1nc2ccccc2s1 do in these assays?
Rab9 promoter act: inconclusive; SMN2 splice enh: 16%; NPC1 prom act: 6%; ELG1 genotox: 4%; FLuc counter: 21µM*; p53 reactivator: 6%

How did COc1cc(NC(=O)c2noc3c2CC(C)CC3)c(OC)cc1Cl (configuration not stated) do in these assays?
FLuc counter: -10%

Results for COc1ccc(CC(=O)N2N=C(c3ccncc3)CC2(O)C(F)(F)F)cc1 (configuration not stated) ?
Rab9 promoter act: -22%; SMN2 splice enh: 13%; NPC1 prom act: -37%; ELG1 genotox: -3%; FLuc counter: 5%; p53 reactivator: -6%

What do the screens show for `Cc1ccccc1-c1nnc(SCc2ccc(F)cc2)o1`?
Rab9 promoter act: 24%; SMN2 splice enh: -9%; NPC1 prom act: inconclusive; ELG1 genotox: inconclusive; FLuc counter: 15µM*; p53 reactivator: inconclusive

What do the screens show for `S=C(c1ccc(-c2ccc(Cl)c(Cl)c2)o1)N1CCOCC1`?
Rab9 promoter act: 1.8µM*; SMN2 splice enh: 11µM*; NPC1 prom act: 2.2µM*; ELG1 genotox: 6.5µM*; FLuc counter: 2.7µM*; p53 reactivator: inconclusive

What do the screens show for `CCOc1ccc(Nc2nc(-c3sc(N)nc3C)cs2)cc1`?
Rab9 promoter act: 26%; NPC1 prom act: inconclusive; ELG1 genotox: 10%; FLuc counter: 15µM*; p53 reactivator: -1%

Results for CC(=Nc1ccc(C)cc1C)c1sc2ccccc2c1O ?
Rab9 promoter act: 3.5µM*; SMN2 splice enh: 11µM*; NPC1 prom act: inconclusive; ELG1 genotox: inconclusive; FLuc counter: 0.76µM*; p53 reactivator: 2%

Results for Cc1c(C)n2c(SCC(=O)Nc3cccc4ccccc34)nnc2[nH]c1=O ?
Rab9 promoter act: -8%; NPC1 prom act: 0%; ELG1 genotox: -5%; FLuc counter: 0%; p53 reactivator: -2%

How did CS(=O)(=O)c1ccc2nc(NC(=O)Nc3ccccc3F)sc2c1 do in these assays?
Rab9 promoter act: 1.1µM*; NPC1 prom act: 0.32µM*; ELG1 genotox: inconclusive; FLuc counter: 0.54µM*; p53 reactivator: 37%

Results for COc1ccc(S(N)(=O)=O)cc1C(=O)OCC(=O)Nc1sccc1C#N ?
ELG1 genotox: 0%; p53 reactivator: -2%

Results for COc1cccc(NC(=O)C(=O)N2CCOCC2)c1 ?
Rab9 promoter act: inconclusive; SMN2 splice enh: 13µM*; NPC1 prom act: 24%; ELG1 genotox: inconclusive; FLuc counter: 19µM*; p53 reactivator: inconclusive

What do the screens show for `COc1ccc(-c2cc(C(=O)N3CCOCC3)no2)cc1OC`?
Rab9 promoter act: 22%; SMN2 splice enh: 21%; NPC1 prom act: inconclusive; ELG1 genotox: inconclusive; FLuc counter: inconclusive; p53 reactivator: inconclusive

Results for Cc1ccccc1NC(=O)Nc1ccccn1 ?
Rab9 promoter act: inconclusive; NPC1 prom act: inconclusive; ELG1 genotox: 13%; FLuc counter: -11%

Results for CC(=O)c1cccc(OCc2cc(C(=O)N(C)CCC3CCOCC3)no2)c1 ?
Rab9 promoter act: inconclusive; NPC1 prom act: 26%; ELG1 genotox: 15%; FLuc counter: 17µM*; p53 reactivator: inconclusive

How did O=C(Nc1cccc2nsnc12)c1cccnc1 do in these assays?
Rab9 promoter act: 1%; SMN2 splice enh: -37%; NPC1 prom act: 0%; ELG1 genotox: 0%; FLuc counter: 4%; p53 reactivator: -1%

What do the screens show for `Cc1cc(-c2nc3ncccc3o2)ccc1N`?
Rab9 promoter act: inconclusive; SMN2 splice enh: 11µM*; NPC1 prom act: inconclusive; ELG1 genotox: inconclusive; FLuc counter: 17µM*; p53 reactivator: inconclusive

What do the screens show for `CC(C)(C)NC(=O)NCCc1ccccc1`?
Rab9 promoter act: 4µM*; NPC1 prom act: 1.4µM*; ELG1 genotox: inconclusive; FLuc counter: 21µM*; p53 reactivator: 5%

Results for Cc1cc(C)cc(Oc2ccc(N)cc2)c1 ?
Rab9 promoter act: -1%; SMN2 splice enh: 13µM*; NPC1 prom act: 1%; ELG1 genotox: 22%; FLuc counter: -8%; p53 reactivator: -1%

Results for CN(Cc1cc(Br)cc(Br)c1N)C1CCCCC1 ?
SMN2 splice enh: -12%

What do the screens show for `CC1CCc2c(sc(/N=C/N(C)C)c2C#N)C1` (configuration not stated)?
Rab9 promoter act: 4.5µM*; SMN2 splice enh: 25%; NPC1 prom act: 24%; ELG1 genotox: inconclusive; FLuc counter: 15µM*; p53 reactivator: 16%

What do the screens show for `COc1ccc(OC)c(NC(=O)c2cc3sccc3n2C)c1`?
Rab9 promoter act: 20%; SMN2 splice enh: -1%; NPC1 prom act: 19%; ELG1 genotox: 1%; FLuc counter: 12µM*; p53 reactivator: 2%

Results for CN(C)/C=C(\C#N)C(=O)N/N=C/c1ccc(Cl)cc1 ?
Rab9 promoter act: inconclusive; SMN2 splice enh: 30%; NPC1 prom act: 2.2µM*; ELG1 genotox: 9%; FLuc counter: 17µM*; p53 reactivator: 13%

How did Cn1nc(-c2ccccc2F)c2cc(C(=O)Nc3ccc4c(c3)OCCO4)sc21 do in these assays?
Rab9 promoter act: 10%; SMN2 splice enh: 29%; NPC1 prom act: -3%; ELG1 genotox: 11%; FLuc counter: 9.5µM*; p53 reactivator: -3%

Results for COc1cc(OC)c(NC(=O)c2oc3ccc4c(c3c2C)C(=O)CC(C)(C)O4)cc1Cl ?
FLuc counter: 5.4µM*

How did Cc1cc2nc(-c3ccc(Cl)cc3)cc(C(F)(F)F)n2n1 do in these assays?
FLuc counter: -1%

Screening results deposited in PubChem by National Center for Advancing Translational Sciences (NCATS).
